Source: PubChem (National Center for Advancing Translational Sciences (NCATS))
Sampled rows, rich in hits. Any-hit rate of the full collection: about 8.3%.
HCV inh – blocks hepatitis C virus; Huh7.5.1 HCVcc-Cre infection, luciferase reporter, 44 h; Potency, µM (doses to about 41.8 µM), inactives show at the highest dose activity change, negative = inhibition, usual class: inhibitors; 340,000 compounds, 3.4% hits; AID 651820; also: potency is read from the fitted curve at half-maximal effect
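Whole-lifecycle infectious HCVcc-Cre system; cells 1,000/well, compound then virus (~0.5 moi) added 4 h after plating, 44 h culture. Luciferase read 15 sec following 15 min substrate incubation, room temp.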
FMDV inh – foot and mouth disease virus antiviral activity; AID 1159524; 410,000 compounds, 1.2% hits; FMDV antiviral cell-based qHTS; Potency, µM (doses to about 57.9 µM), for the others: top-dose activity change, negative = inhibition, actives largely listed as inhibitors; calls by dose curve; tested in HEK293T cells; also: read-out not given here; potency is read from the fitted curve at half-maximal effect; nearly all actives have a fitted effect of over 45% in size
HCMV antiviral – human cytomegalovirus inhibition | AID 1259415 | 410,000 compounds, 4.5% hits | activity change, negative = inhibition, % at 57.5 µM | HFF cells, HCMV-luciferase reporter, 72 h; active compounds read low; in the data active = activity change below about -60%; inconclusive = no clear call, values can overlap the other calls; inactive = above about -39%
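Compounds were evaluated in HFFs infected with an HCMV luciferase reporter virus (MOI 1 PFU/cell). Luciferase in lysates collected 72 h post infection served as the replication measure.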
LASV entry inh – inhibitors of Lassa virus binding or cell entry. Lassa virus pseudotype entry inhibition, cell reporter. Potency, µM (titrated, usually from 37.9 µM), for inactives: top-dose activity change, negative = inhibition, usual class: inhibitors. 300,000 compounds, 1.2% hits. AID 540256; calls by dose curve; tested in HEK293 cells; also: potency is read from the fitted curve at half-maximal effect; nearly all actives have a fitted effect of over 50% in size
Marburg entry inh – blocks Marburg virus binding to or entry into cells | Potency, µM (series often up to 37.8 µM), for inactives: at the highest dose activity change, negative = inhibition, actives largely listed as inhibitors | 300,000 compounds, 1.8% hits | Marburg virus pseudotyped entry inhibition, cell reporter | AID 540276; calls by dose curve; tested in HEK293 cells; also: potency is read from the fitted curve at half-maximal effect
FBPA Giardia inh – blocks Giardia fructose-bisphosphate aldolase activity; A8B2U2; Potency, µM (doses to about 59.6 µM), for the others: top-dose activity, negative = inhibition, usual class: inhibitors; purified Giardia FBPA; 290,000 compounds, 0.71% hits; AID 2451; also: potency is read from the fitted curve at half-maximal effect; nearly all actives have a fitted effect of over 55% in size
Target sequence (A8B2U2 whole entry, looked up): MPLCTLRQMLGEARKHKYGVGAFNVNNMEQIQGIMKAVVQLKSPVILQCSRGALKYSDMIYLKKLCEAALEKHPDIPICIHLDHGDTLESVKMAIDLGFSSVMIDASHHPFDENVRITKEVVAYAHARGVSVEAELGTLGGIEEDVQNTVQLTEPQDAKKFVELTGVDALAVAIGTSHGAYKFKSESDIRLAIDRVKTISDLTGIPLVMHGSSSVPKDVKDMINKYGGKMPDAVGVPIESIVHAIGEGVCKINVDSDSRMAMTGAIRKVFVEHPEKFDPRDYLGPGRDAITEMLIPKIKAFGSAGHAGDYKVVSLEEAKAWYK
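40 nM FBPA preincubated 10 min at RT with compound (up to 57.5 uM final), then substrate plus GAPDH/TPI/NAD/arsenate coupling and diaphorase/resazurin added. Fluorescence read after 20 min at RT, 525/598 nm.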
Starred values were filed as active, the others as inactive; u = inconclusive; x = no result given; ! = a repeat was not active; [ ] = dose if it differs, or a comment. Unless noted, calls follow the shape of the dose curve; as a rule, active = well fitted curve in the direction sought with a large enough effect; inconclusive = small, poorly fitted or top-dose-only effect, or another doubt; inactive = no such curve, though single readings can be large; an effect the other way counts as inactive or inconclusive. % is scaled to controls: 0 for no effect and ±100 for the full control effect.

SMILES	HCV inh	FMDV inh	HCMV antiviral	LASV entry inh	Marburg entry inh	FBPA Giardia inh
Nc1[nH]n2c(=O)c3c(nc2c1N=Nc1ccc(Cl)cc1)CCCC3	13.8%	-28.0%	-95.3*	9.6%	1.9%[46.1 µM]	-10.8%
COc1ccccc1-n1c(=O)c2c3c(sc2n(Cc2ccccc2F)c1=O)CN(C(C)=O)CC3	x	-16.7%	23.8	4.9%[46.1 µM]	x	x
CN1CCN(CCCOc2ccc(-c3ccccc3)cc2)CC1	2.82µM*	5.5%	31.3	u	u	u
O=C(c1cccc(Cl)c1)C1CCCN(Cc2cccc3cnccc23)C1 (centres undefined)	u	u	-71.1*	-7.1%	u	-4.7%
COc1cc(/C=N/NC(=O)c2c(-c3c(Cl)cccc3Cl)noc2C)ccc1OCC(N)=O	-5.9%	16.5%	-5.3	4.4%[46.1 µM]	-10.8%[46.1 µM]	2.7%
Cn1cc(CN2CCCC(C(=O)Nc3cccc(-n4cccn4)c3)C2)cn1 (centres undefined)	2.5%	1.8%	-7.5	16.3%[46.1 µM]	4.8%[46.1 µM]	8.2%
CSCC[C@@H]1NC(=O)[C@@H](NC(=O)[C@H](CCCNC(=N)N)NC(=O)[C@H](CC(C)C)NC(=O)[C@H](CCSC)NC(=O)[C@H](CC(=O)O)NC(=O)[C@H](Cc2ccccc2)NC(=O)[C@@H](N)CC(=O)O)CSSC[C@@H](C(=O)N[C@@H](Cc2c[nH]c3ccccc23)C(=O)N[C@@H](CCC(N)=O)C(=O)N[C@@H](Cc2ccc(O)cc2)C(=O)O)NC(=O)[C@@H]2CCCN2C(=O)[C@H](CCCNC(=N)N)NC(=O)[C@H](Cc2ccccc2)NC(=O)[C@H](C(C)C)NC(=O)[C@H](CCCNC(=N)N)NC(=O)CNC(=O)[C@H](CC(C)C)NC1=O	x	x	x	x	x	1.5%
Cc1ccc(Nc2sc(C(=O)c3ccccc3)c(N)c2C(=O)Nc2ccc(Cl)cc2)cc1	x	-52.9%	-103.1*	-5.7%[46.1 µM]	x	x
CCCC[C@H](CC)CN1CN(C[C@@H](CC)CCCC)CC(C)(N)C1	x	x	x	x	x	3.2%[21.7 µM]
CCOC(=O)/C(=C\c1ccc(OC(F)F)cc1)C1=Nn2c(nnc2-c2ccc(Cl)cc2)SC1	u	12.6µM*	x	u	u	-7.5%
CCC1(C)Cc2c(sc3nnn(CC(=O)Nc4ccccc4)c(=O)c23)CO1 (centres undefined)	-27.3%	-20.5%	-38.5	-15.4%	-1.6%	-8.0%
CCOc1ccc(-c2cc3nc(C4CCN(C(=O)OC(C)(C)C)CC4)c(C(=O)Nc4ccc(C)c(F)c4)cn3n2)cc1	x	0.4%	-93.1*	17.9%[46.1 µM]	u	x
CCCCN(C)CCNC(=O)C1CCN(c2nc3ccc(CC)cc3s2)CC1	x	0.4%	-97.9*	25.9%[46.1 µM]	u	x
COC(=O)[C@H]1C[C@@H]2CC[C@@H](O)C[C@@H]2N1Cc1c(F)cccc1Cl	x	x	x	x	x	0.0%
CC(C)Cn1c(N)c(C(=O)CSc2ccc3c(c2)OCCO3)c(=O)n(C)c1=O	2µM*	11.2µM*	-94.3*	u	u	0.2%
CC(=O)Nc1ccc(C(=O)N/N=C/c2ccc(F)cc2)cc1	7.9%	2.9%	-28.2	x	x	-4.4%
c1ccc(-c2csc(-c3nc4ccccc4[nH]3)n2)cc1	x	x	x	x	x	-11.4%
COc1cc2c(cc1OC)CN(c1ccc([N+](=O)[O-])cc1C#N)CC2	u	31.6µM*	u	-16.7%	u	3.8%
COC(=O)c1nc2n(n1)C(c1cc(OC)ccc1OC)C(C(=O)Nc1ccc(C)cc1C)=C(C)N2 (centres undefined)	x	4.8%	-1.8	u	1.2%[46.1 µM]	x
Fc1ccc(C(c2nnc(-c3ccccc3)o2)N2CCN(c3ccccc3)CC2)c(Cl)c1 (centres undefined)	x	-27.3%	-34.0	u	x	x
CCOC(=O)CNC(=O)CSc1ncnc2c1nnn2-c1ccc(F)cc1	4.0%	-16.7%	-67.5*	9.4%	0.2%	0.9%
COC(=O)C1Cc2ccccc2CN1C(=O)CCl (centres undefined)	u	22.4µM*	u	u	7.08µM*	-12.6%
Cc1cc(C)n(CC(=O)Nc2cc(F)ccc2F)c(=O)c1C#N	x	-1.9%	-3.8	-1.7%[46.1 µM]	x	x
C[C@H]1CCC/C=C/[C@@H]2C[C@H](O)C[C@H]2[C@@H](O)/C=C/C(=O)O1	u	-19.7%	-76.2*	0.398µM*	0.282µM*	x
CC(C)(C)Nc1nc(NN)nc(NC(C)(C)C)n1	u	-22.4%	-84.6*	u	u	7.3%
SMILES	HCV inh	FMDV inh	HCMV antiviral	LASV entry inh	Marburg entry inh	FBPA Giardia inh
COC(=O)CC[C@@H](C)[C@H]1CC[C@H]2[C@@H]3CC[C@@H]4C[C@H](O)CC[C@]4(C)[C@H]3C[C@H](O)[C@]12C	x	x	x	x	x	-9.2%
CCN1CCN(CCCNC(=O)c2ccc3c(c2)N(Cc2ccc(C)cc2)CCS3)CC1	11.2µM*	-5.3%	x	x	x	x
CCCCNc1nc2sc3c(c2c(=O)n1-c1cccc(Cl)c1)CCN(C)C3	3.98µM*	0.7%	-6.5	-13.5%	u	-5.4%
Cc1cccc(Cn2c(C)c(CNC3CCCCCC3)c(C(=O)O)c2C)c1	x	-9.1%	-11.7	-9.4%[46.1 µM]	-12.1%[46.1 µM]	x
CCOC1(c2ccccc2)CC1C(=O)N/N=C/c1cccc([N+](=O)[O-])c1 (centres undefined)	11.2µM*	u	-37.6	x	x	-10.5%
COc1ccc(-n2cc(C(=O)NCc3ccccc3Cl)c3ccccc3c2=O)cc1	x	-12.1%	6.1	1.0%[46.1 µM]	x	x
Cc1ccc(S(=O)(=O)c2nc(-c3ccccc3)oc2SCC(=O)NCC2CCCO2)cc1 (centres undefined)	10µM*	3.2%	u	-34.4%[46.1 µM]	u	4.9%
CC(c1ccccc1)n1c(-c2cccs2)nc2c(c(=O)c3ccccc3n2C)c1=O (centres undefined)	14.1µM*	u	4.9	5.2%	1.3%	11.7%
Cc1ccccc1NC(=O)c1cn(-c2ccccc2)nc1-c1ccccc1	u	u	u	-6.8%[46.1 µM]	2.4%[46.1 µM]	-6.4%
COc1ccccc1-c1cnn2c(NCCc3ccccc3)cc(C)nc12	10µM*	27.7%	-1.5	-32.5%[46.1 µM]	-1.6%[46.1 µM]	-5.5%
O=C(c1ccc(CS(=O)(=O)c2c(Cl)cccc2Cl)o1)N1CCN(c2ccccc2)CC1	x	u	-32.6	u	u	x
Cc1ccc(C)c(C(=O)COc2ccc(C)nc2[N+](=O)[O-])c1	-1.6%	0.0%	42.9	8.1%	u	-16.9%
Cc1ccc(Nc2nc(Nc3ccc(C)c(C)c3)nc(N3CCOCC3)n2)cc1C	x	-12.5%	24.2	u	u	x
O=C1c2ccccc2-c2nccnc21	24.9%	-8.0%	63.4	-7.4%	-6.3%	-7.7%
COc1cccc(CN(C)C[C@@H]2OCc3ccccc3-c3c(n(C)c4ccccc34)C(=O)N([C@@H](C)CO)C[C@H]2C)c1	x	u	-104.9*	x	x	x
COc1ccccc1N(Cc1ccccc1)S(=O)(=O)c1cccc(C(=O)Nc2cccc(C)n2)c1	10µM*	-3.3%	-27.6	x	x	x
